This is one part of a sample in which hits are shown more often than they occur.
KDM5B inh: KDM5B demethylase inhibition; KDM5B demethylase, FDH-coupled NADH fluorescence (FDH is formaldehyde dehydrogenase); Q9UGL1; 220,000 compounds, 2.6% hits; Potency, µM (highest dose often 57.7 µM), usual class: inhibitors; active = well fitted inhibition curve with a large enough effect; note: nearly all actives have a fitted effect of over 70% in size
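Compound dilutions met 200 nM (final) KDM5BΔAP for 10 min at room temperature before substrate addition. The substrate mix held 12.5 µM H3K4me3 with cofactors 25 µM α-ketoglutarate and 50 µM Fe²⁺. NADH signal gain over 30 min defined activity.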
Hits are given with their value; n = inactive.

SMILES	KDM5B inh
O=C(CSc1nnc(-c2cccs2)n1-n1cccc1)Nc1ccccc1	n
COC(=O)/C=C(/SCc1ccccc1)c1ccccc1	n
CCOc1ccc(CC(=O)N2CCC3(CC2)N=C(c2ccc(Cl)cc2)NO3)cc1	16µM
COc1ccc(-c2ccc3ncc(Nc4cc(F)ccc4OC)n3n2)cn1	n
Cc1ccc(S(=O)(=O)Nc2ccc(C)n(CC(=O)Nc3ccccc3)c2=O)cc1	n
Cc1cc(N)c([N+](=O)[O-])cc1C	n
COc1cccc(NC(=O)COc2nc(C(C)C)c3c(c2C#N)CCC3)c1	n
Cc1ccccc1C(=O)NCCn1cccc1-c1nc(-c2ccc3c(c2)OCO3)no1	n
CCN(CC)CCCNC(=O)CNc1nc(Cl)nc2nc[nH]c12	n
CCc1ccc(N2CC(c3noc(-c4ccc(OC)c(F)c4)n3)CC2=O)cc1 (stereo not given)	31.6µM
CC(C)CCN1CCc2c(n(Cc3cccnc3)n(CCc3ccccc3)c2=O)C1	32µM
O=C(NCc1nnc2ccc(-c3ccc(Cl)cc3)nn12)c1ccc(Cl)s1	5.01µM
COCCn1c(N2CCC(C(N)=O)CC2)nc2c1c(=O)n(C)c(=O)n2C	n
Cc1oc2cc(OS(C)(=O)=O)ccc2c(=O)c1Oc1ccccc1Br	n
O=C(/C=C/c1ccc(F)cc1)c1ccc(-c2ccccc2)cc1	n
FC(F)(F)c1ccc(Cl)c(N/N=C/c2cccc(OCc3ccccc3)c2)c1	n
CCOc1nc2ccccc2nc1N1CCC(C(=O)Nc2ccc(C(C)=O)cc2)CC1	n
Cc1cc(C)cc(OCC(=O)N2CCC(c3nc4ccccc4s3)CC2)c1	n
CC(C)NC(=O)c1nc(Cc2c[nH]c3ccccc23)no1	n
COc1cccc(CCNC(=O)C(=O)NCc2n[nH]c(=O)c3ccccc23)c1	n
CC1(CCCCN2CCOCC2)COc2ccc(C(=O)NCc3ccccc3)cc2N1 (stereo not given)	40µM
Cn1c(=O)c2c(nc(Sc3ccccc3N)n2Cc2ccc(F)cc2)n(C)c1=O	n
CC(=O)N1CCN(C(=O)c2ncoc2C2CC2)CC(O)C1 (stereo not given)	n
COc1cncc(Nc2ncc(-c3cccnc3)c3c2OCC3)c1	n
COC1CCOC2(CCN(C(=O)NCc3ccc(F)cc3)CC2)C1 (stereo not given)	n
SMILES	KDM5B inh
COCC(C)NC(=O)c1csc2nc(-c3cccc(C(F)(F)F)c3)cn12 (stereo not given)	n
O=C(O)c1cccc(-c2cccc(O)c2)c1	n
Cc1ccc(C2=NC3(CCN(C(=O)c4ccccc4Cl)CC3)ON2)cc1	n
COc1ccc(-c2coc3cc(OCC(=O)N4CCN(c5ccccn5)CC4)ccc3c2=O)cc1	n
C/C=C/C=N/NC(=O)C(O)c1ccccc1 (stereo not given)	n
COCCN1C(=O)c2cccn2CC1CNC(=O)c1ccsc1 (stereo not given)	n
COCCN(C)C[C@@H]1CN(c2cc(C)c3ccc(SC)cc3n2)C[C@@H]1CO	28µM
CSCCCNC(=S)Nc1ccc(F)c(Cl)c1	n
CCn1ncc(N2CCCC(CC(=O)NC3CCCCC3)C2)cc1=O (stereo not given)	n
CCc1ccc(C(=O)N2CCN(c3nc4ccccc4o3)CC2)cc1	n
O=C(Nc1cccc(C(F)(F)F)c1)c1nc2ccccc2nc1N1CCCC1	n
CC(=O)NC1=NN(C(C)=O)C2(S1)C(=O)N(CCOc1ccccc1)c1c(Cl)cccc12 (stereo not given)	n
CCCCn1c(=O)[nH]c(=O)c2c1nc(CCC(=O)N1CCCCC1C)n2CC(C)C (stereo not given)	n
O=C(NCc1cccc(Cl)c1)C(=O)Nc1ccc2cc[nH]c2c1	n
Cn1ncc2c(C(=O)NCCc3ccc(Cl)cc3)cc(-c3ccc(Cl)cc3Cl)nc21	71µM
O=C(O)c1cc(Cl)c(Cl)c(Cl)c1	n
COc1ccc(OC)c(-c2nc3cc4c(cc3cc2CN2CCOCC2)OCO4)c1	n
COCCN1CCC(CNc2nccc(-c3ccccn3)n2)C1 (stereo not given)	28µM
c1cn(-c2ccc3cn[nH]c3c2)c(-c2cc3n(n2)CCCNC3)n1	n
CN(C)C[C@@H]1CN(c2ncccn2)C[C@H]1NC(=O)Cc1cccc(F)c1	25µM
Cc1cn2nc(-c3nc(C4CCCN(C(=O)Cc5ccsc5)C4)no3)cc2c(=O)[nH]1 (stereo not given)	n
COc1ccc(N2CC(c3noc(-c4cccc(C)c4)n3)CC2=O)cc1 (stereo not given)	n
O=C(Cc1ccc(Cl)cc1)NCc1nnc2cc(-c3nc(C4CC4)no3)ccn12	n
Cc1ccc(-n2c(SCc3cccc(C#N)c3)nnc2N2CCCC2)cc1	n
Cc1cc(-c2nc3ccncc3[nH]2)c(C)[nH]1	32µM
SMILES	KDM5B inh
O=C(NCc1ccnc(N2CCCC2)c1)c1ccc(Cl)c(S(=O)(=O)N2CCCCCC2)c1	n
COc1ccc(CNC(=O)Nc2nnc(C3CC3)s2)cn1	n
OCCC1CN(c2cc(C(F)(F)F)ccn2)CCN1CC1CCCCC1 (stereo not given)	22µM
Cc1oc2cc(OCC(=O)NCC(O)CO)ccc2c(=O)c1Oc1ccccc1 (stereo not given)	n
COCC1CN(Cc2sccc2C)CC12CCNCC2 (stereo not given)	n
COc1ccc(CN2C(=O)CO[C@H]3CN(Cc4ccccc4)C[C@H]32)cc1	n
COCCNc1ncc(-c2cccc(C(C)=O)c2)c2c1OCC2	n
N#CCCN1CCCC1CCc1ccccc1 (stereo not given)	n
Cn1cc(-c2cnc(Nc3cncnc3)c3c2CCO3)cn1	n
O=C(Nc1ccc(Cl)cc1N1CCOCC1)C1CC1	n
Cc1noc(C)c1C(=O)N1Cc2ccccc2CC2(CCN(C)C2)C1 (stereo not given)	n
COc1ccc(Nc2cc3c(cn2)CN(C)CCN3)cc1OC	n
COc1ccc(-c2ncc3c(n2)OCCN(C)C3=O)cc1OC	28.2µM
COCC(=O)N[C@H]1C[C@@H](CO)N(Cc2cccc(F)c2F)C1	n
Cc1cccc(N2CCN(C(=O)CCc3ccnc(N4CCCC4)c3)CC2)c1	n
CCOC(=O)c1oc2ccc(S(=O)(=O)N3CCCCCCNC(=O)[C@@H]4CCC[C@@H]43)cc2c1C	n
O=C(NCc1ccccn1)c1ccc2c(c1)n(Cc1cccc(F)c1)c(=O)c1ccnn12	25µM
CN(C)C[C@@H]1CN(S(C)(=O)=O)C[C@H]1NC(=O)c1ccccc1C(F)(F)F	n
O=C(CCNS(=O)(=O)c1ccc(F)cc1)N1CCN(c2ncccn2)CC1	n
O=C(Nc1ccccn1)C1CCN(c2nc3ccccc3o2)CC1	n
COc1cc(=O)n2c(c1C(=O)Nc1cccc3c1CCCC3)CCCC2	n
O=C(CSc1nnnn1C1CC1)Nc1ccc(CN2CCCC2)cc1	n
COc1ccc(CCNC(=O)c2cccc3c(=O)c(C)c(-c4ccccc4)oc23)cc1	n
NC(=O)Cc1c[nH]c2ncc(-c3ccccc3F)cc12	35µM
Cc1ccc(C#N)c(NCc2cccnc2Oc2cccc(C(F)(F)F)c2)n1	25.1µM
CSc1ccc(C(C)NC(=O)c2ccc(F)cc2)cc1 (stereo not given)	n
